# Screening results deposited in PubChem BioAssay by Sanford-Burnham Center for Chemical Genomics.
# tim23-1 inh: growth inhibitors of tim23-1 mutant yeast, primary screen, luminescence, uHTS; S. cerevisiae tim23-1 growth, BacTiter-Glo luminescence, 24 h; inhibition, % at 20 µM; 1.3% of 330,000 active;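 active = growth inhibition of the mutant yeast at or above 50%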;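 note: temperature-sensitive mutant grown at 25 °C; plate controls were DMSO-treated mutant yeast for no effect and medium wells lacking yeast for full effect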
# NALP1 inh: NALP1 inflammasome inhibitors in reconstituted yeast, colorimetric, S. cerevisiae, triplicate retest. inhibition, % at 10 µM. 0.61% of 280,000 active. S. cerevisiae NALP1/ASC/caspase-1 growth, X-gal OD620, 72 h; in the data active = inhibition mostly above about 24%, no sharp cut-off; inactive = mostly below about 32%
# tim10-1 inh: growth inhibitors of tim10-1 mutant yeast, primary screen, luminescence, uHTS; AID 463190, 2010; S. cerevisiae tim10-1 ts strain growth, BacTiter-Glo, 24 h; inhibition, % at 20 µM; 2.2% of 330,000 active;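 active = inhibition of at least 40%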;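 note: mutant grown at 25 °C; 0% = DMSO wells with yeast and 100% = wells holding no yeast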
# TIM10 inh: growth inhibitors of isogenic TIM10 control yeast, primary screen, counter-screen for tim10-1 yeast inhibitor project, luminescence, uHTS | inhibition, % at 10 µM | AID 463195, 2010 | S. cerevisiae TIM10 strain growth, BacTiter-Glo luminescence, 24 h | 1.4% of 330,000 active;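 active = inhibition of 40% or more at the single tested concentration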;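 note: wild-type TIM10 isogenic control strain grown at permissive 25 °C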
# NLRP3 yeast inh: NALP3 inflammasome inhibitors in reconstituted yeast, primary screen, luminescence, uHTS; 0.39% of 330,000 active; inhibition, % at 10 µM; Yeast reconstituted NLRP3/ASC/caspase-1, beta-gal luminescence, 24 h;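 active = inhibition of 50% or more; inactive = inhibition below 50%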;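 note: plate controls were induced DMSO wells for no effect and uninduced yeast grown without galactose for full effect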
# * marks the source's active call; other numbers are inactive results; nt = not tested or not shown. Compounds with a hit are over-represented: about 4% of the library has one in this group of screens.
SMILES,tim23-1 inh,NALP1 inh,tim10-1 inh,TIM10 inh,NLRP3 yeast inh
COc1ccc(C)cc1N1CC(C(=O)Nc2ccccc2C(=O)NC2CC2)CC1=O (centres undefined),-5.5,nt,3.2,-2.6,28.4
O=C(CC(c1ccccc1)c1ccccc1)Nc1ccc(C(=O)O)cc1,6.1,12.1,-6.1,6.9,-11.0
CC(C(=O)Nc1ccc(C(N)=O)cc1)N1C(=O)c2ccccc2S1(=O)=O (centres undefined),-1.1,nt,17.6,0.8,12.8
CC(=O)c1c(C)[nH]c(C(=O)N2CCN(c3ncccn3)CC2)c1C,11.1,38.2*,-4.1,-10.2,-12.1
Cc1ccc(C)n1-c1sc2c(c1C#N)CCC(C)C2 (centres undefined),22.6,34.6*,29.5,2.0,-13.8
CC(/C=N/NC(=O)Cc1cccs1)=C\c1ccco1,10.9,1.2,-6.3,-11.0,15.7
COc1cc(/C=C/C(=O)OCC(=O)NC2CCCCCCC2)ccc1O,32.7,nt,8.1,9.4,16.6
CCN(CC)C(=O)N1CCN(S(=O)(=O)c2ccc(C)cc2)CC1,13.7,-5.7,14.6,2.2,-2.7
Cc1cc(C(=O)c2ccc(Cl)cc2)c(NC(=O)CCl)s1,37.0,25.1,36.5,8.0,-28.8
CCCOC(=O)c1ccc(NC(=O)c2ccc(Br)o2)cc1,26.2,61.3*,-19.4,-3.6,39.6
O=C(Cc1ccc([N+](=O)[O-])cc1)N1CCCCCC1,10.4,4.8,1.1,-3.4,-3.3
O=C(Nc1ccc2c(c1)Cc1ccccc1-2)c1cc2ccccc2o1,-5.9,nt,-13.0,0.1,1.5
CCCOc1ccc(/C(O)=C2/C(=O)C(=O)N(CCOC)C2c2cccnc2)cc1 (centres undefined),-4.6,30.8*,-7.5,-12.7,10.9
CC1(C)N=C(C(=O)c2ccccc2)N(O)C1(C)O (centres undefined),13.0,33.1*,13.8,16.4,10.8
CCNc1nc(NC(C)C)nc(NC(C)(C)C)n1,12.4,30.0*,3.6,5.0,16.0
CC(=O)Nc1ccc(S(=O)(=O)N2CCC(C(=O)c3ccc(Cl)cc3)CC2)cc1,29.7,13.4,30.9,7.8,18.0
CSc1ccc(CN2CCC(C(=O)NCc3ccc(C)cc3)CC2)cc1,-1.1,25.0*,-56.0,-42.5,18.7
CC(C)c1nc2ccccn2c1NC1CCCCC1,5.6,24.3*,10.6,3.8,19.9
CO[C@H]1C[C@@H]2CC[C@@H](C)[C@@](O)(O2)C(=O)C(=O)N2CCCC[C@H]2C(=O)O[C@H]([C@H](C)C[C@@H]2CC[C@@H](O)[C@H](OC)C2)CC(=O)[C@H](C)C=C(C)[C@@H](O)[C@@H](OC)C(=O)[C@H](C)C[C@H](C)C=CC=CC=C1C,nt,65.5*,nt,nt,nt
CSCCC(NS(=O)(=O)c1ccc(Cl)cc1)C(=O)OCC(=O)NC1CC1 (centres undefined),8.4,-11.9,11.8,3.5,15.9
O=C1CC(C(=O)N2CCc3ccccc32)CN1c1ccccc1 (centres undefined),-1.8,3.7,-16.9,7.5,20.0
Cc1cc(OCCCC(=O)N2CCCCC2)cc(C)c1Cl,3.9,21.3*,19.7,12.9,40.5
O=C(COC(=O)c1ccccc1Br)NCCC1=CCCCC1,14.2,38.4*,14.8,17.0,8.3
Oc1ccc(O)c(/C(=N/Nc2ccccc2)c2ccccc2)c1,23.8,41.6*,39.4,26.2,5.2
COc1cccc(CN2CC(C(=O)NCCc3ccccc3C(F)(F)F)CCC2=O)c1 (centres undefined),-5.9,18.4,3.8,7.1,9.2
SMILES,tim23-1 inh,NALP1 inh,tim10-1 inh,TIM10 inh,NLRP3 yeast inh
CSCCC(NS(=O)(=O)c1ccc(Cl)cc1)C(=O)OCC(=O)N(C(C)C)C(C)C (centres undefined),8.3,35.2*,11.0,27.8,3.5
CCOc1ccccc1NC(=O)CN(c1ccc(OC)cc1)S(=O)(=O)c1c(C)[nH]c(=O)[nH]c1=O,-1.1,20.4,0.3,5.7,-2.4
Cc1ccc(C(C)C)c(OCC(=O)Nc2ccccc2N2CCN(C)CC2)c1,36.7,26.8*,31.7,2.5,10.9
Cc1ccc(C(=O)O/N=C(\N)c2ccccn2)cc1,37.7,-9.1,38.0,35.1,19.5
COc1ccc(NC(=S)N(C(C)C)C2CCN(C(C)C)CC2)cc1Cl,-11.7,47.3*,2.3,9.6,7.6
CCOC(=O)CNC(=O)Cn1cnc2c(oc3ccccc32)c1=O,-15.0,25.8,-1.0,-8.3,-1.1
